We go through 26 compounds from PubChem BioAssay (NCATS).

Test [1] in a line: Primary fluorescence-based thiol-reactive (MSTI) qHTS assay for identification of artifact compounds. (AID 1845221). Further: nearly all actives have a fitted effect of over 65% in size. Further: potency means the concentration at half of the fitted maximal effect.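 On activity change, negative = thiol reactive: series mostly up to about 54 µM; thiol-reactive compounds lower the probe fluorescence signal.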 An outline of the steps:
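First, 4 uM MSTI in 2% DMSO/PBS pH 7.4 was dispensed; next, compounds were added; then plates sat 1 h at room temperature without light. Finally, emission at 598 nm was recorded.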

Test [2] has as its system Nanoluciferase (engineered Oplophorus gracilirostris luciferase). The test can be described thus: Primary Nanoluciferase (NLuc) qHTS assay for identification of artifact compounds. (AID 1845222). Further: potency means the concentration at half of the fitted maximal effect.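 On activity, negative = inhibition: NLuc secreted into diluted conditioned medium of S16 cells; series mostly up to about 54 µM; 0% = DMSO and -100% = no enzyme.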 An outline of the steps: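 Concentration-response data were obtained by luminescence after 5 min with Nano-Glo substrate at 1:100. The enzyme was diluted S16 NLuc-expressing cell medium, preincubated with compound for 15 min at RT. Curves were fitted with a 4-parameter Hill model.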

Test [3] is described as follows: Primary redox qHTS assay for identification of artifact compounds. (AID 1845223).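 Further: 0% = DMSO and 100% = reference compound.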 An outline of the steps: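 Redox-cycling detection via DTT (250 uM final) oxidation coupled to Amplex Red (25 uM)/HRP (250 mU/mL) in HBSS. 15 min preincubation plus 30 min after DTT, room temperature. Ex/Em 525/598 nm; 4-parameter Hill fit against DMSO and 10 uM DA3003.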

Values without a mark were called inactive. Records with an inconclusive call do not appear. Active and inactive are the calls of the source. The call rests on the fitted dose curve; in most records, active means well fitted curve in the direction sought with a large enough effect; inconclusive means small, poorly fitted or top-dose-only effect, or another doubt; inactive means no such curve, though single readings can be large; an effect the other way counts as inactive or inconclusive. Where a SMILES comes first, the peptide text is derived from it. [ ]: non-standard residue; d: D form. 2Abz = Nc1ccccc1C(=O)O

As for `O=C1NC(=Nc2ccccc2F)S/C1=C\c1ccc(C(=O)O)cc1`, the Potency entry in test [1], in test [2] and in test [3] was “inactive” in each case.

For the compound `C/C=C(\C)C(=O)O[C@@H](C)[C@H]1CC[C@]2(O)C3CCC4C[C@@H](OC5CC(OC)C(OC6CC(OC)C(OC7CC(OC)C(OC8OC(C)C(OC9OC(CO)C(O)C(O)C9O)C(OC)C8O)C(C)O7)C(C)O6)C(C)O5)CC[C@]4(C)C3[C@H](O)[C@@H](O)[C@]12C` (stereo partly drawn), the activity change, negative = thiol reactive in test [1] is 94.5% [at 11.5 µM]. In test [2], the activity, negative = inhibition is 0.355% [at 11.6 µM]. For the same compound, the redox activity (% of DA3003) in test [3] was 14% [at 11.5 µM].

`O=C1C[C@@H](c2ccc(O)cc2)Oc2cc(O)ccc21`: the Potency entry in test [1], in test [2] and in test [3] was “inactive” each time.

Take `CC1(C)OC(=O)C(OCC2CC2)=C1c1ccc(S(C)(=O)=O)cc1`: the Potency entry in test [1], in test [2] and in test [3] was “inactive” each time.

Turning to `C=CC1(C)CC(O)C2(CCC3C(C)(C(=O)O)CCCC3(C)C2=O)C1` (stereo not drawn), the Potency entry in test [1], in test [2] and in test [3] was “inactive” each time.

Turning to `CNC(=O)c1ccc2cc([C@@]3(O)CCn4cncc43)ccc2c1`, the Potency entry in test [1], in test [2] and in test [3] was “inactive” throughout.

Regarding `CCn1nnnc1NCc1ccc(C(C)C)cc1`, the Potency result in test [1], in test [2] and in test [3] was “inactive” in each case.

With `CC12CC34C=CC(=O)C(C)(CCC(=O)O)C3C(CC1C4)O2` (stereo not drawn), the Potency entry in test [1], in test [2] and in test [3] was “inactive” throughout.

Regarding `CCCC(N[C@@H](C)C(=O)N1[C@H](C(=O)O)C[C@@H]2CCCC[C@@H]21)C(=O)OCC` (stereo partly drawn), the Potency entry in test [1], in test [2] and in test [3] was “inactive” in each case.

In the case of `C=C1C[C@]23C[C@H]1CC[C@H]2[C@]1(C)CCC[C@@]2(CO)C(=O)O[C@H]([C@H]21)[C@@H]3O`, the Potency result in test [1], in test [2] and in test [3] was “inactive” each time.

As for `CC(=O)O[C@H]1CC[C@@]2(CI)C(=CC[C@@H]3[C@@H]2CC[C@]2(C)[C@@H]([C@H](C)CCCC(C)C)CC[C@@H]32)C1`, the activity change, negative = thiol reactive in test [1] was -0.863% [at 11.5 µM]. In test [2], the activity, negative = inhibition is -1.76% [at 11.6 µM]. The redox activity (% of DA3003) in test [3] is -3.63% [at 11.5 µM].

For the compound `CC(=O)C1CCC2(C)C3=C(CCC12C)C1(C)CCC(=O)C(C)(C)C1CC3` (stereo not drawn), the Potency result in test [1], in test [2] and in test [3] was “inactive” throughout.

As for `C=C1CC/C=C(/CO)C(=O)C[C@@H]2[C@@H]1CC2(C)C`, the Potency entry in test [1], in test [2] and in test [3] was “inactive” each time.

Consider `CC(C)C(C#N)O[C@@H]1O[C@H](CO[C@@H]2OC[C@](O)(CO)[C@H]2O)[C@@H](O)[C@H](O)[C@H]1O` (stereo partly drawn), for which the Potency entry in test [1], in test [2] and in test [3] was “inactive” each time.

`CCC(C)C1NC(=O)C2CCCN2C(=O)C(C(C)C)NC(=O)c2ccccc2NC(=O)C(Cc2ccc(O)cc2)NC(=O)C(C)NC(=O)C(C(C)O)NC1=O` (stereo not drawn) (cyclo([2Abz]VPITAY); configuration not given here): the Potency result in test [1], in test [2] and in test [3] was “inactive” each time.

As to `CCOC(=O)c1ccnc(CNCC(=O)N(CC)CCN(C)C)c1`, the Potency result in test [1], in test [2] and in test [3] was “inactive” each time.

For the compound `COc1cc(/C=C/C(=O)OC2CC(C)=C(C(=O)O)/C2=C/CO[C@@H]2O[C@H](CO)[C@@H](O)[C@H](O)[C@H]2O)ccc1O` (stereo partly drawn), the Potency in test [1] is 4.12 µM (active). For the same compound, the Potency entry in test [2] and in test [3] was “inactive” each time.

As for `CC(C)C(=O)O[C@@H]1[C@@H](O)[C@@H](O[C@H]2O[C@H](CO)[C@@H](O)[C@H](O)[C@H]2O)O[C@H](CO)[C@H]1O`, the Potency entry in test [1], in test [2] and in test [3] was “inactive” each time.

Regarding `COc1cc(NC(=O)c2ccccn2)ccc1Cl`, the Potency entry in test [1], in test [2] and in test [3] was “inactive” throughout.

For `C/C=C(/C)C(=O)O[C@H]1C=C(C)C[C@H](OC(=O)c2ccc(O)cc2)C2[C@](O)(C(C)C)CC[C@@]21C` (stereo partly drawn), the Potency result in test [1], in test [2] and in test [3] was “inactive” throughout.

For `O=c1ccn([C@@H]2O[C@H](CO)[C@@H](O)[C@H]2O)c(=O)[nH]1`, the Potency result in test [1], in test [2] and in test [3] was “inactive” each time.

For the compound `CCC(CC)n1ccc2c(C(=O)NCc3c(C)cc(C)[nH]c3=O)cc(C#N)cc21`, the Potency entry in test [1], in test [2] and in test [3] was “inactive” each time.

`CC(C)[C@@H](C)/C=C/[C@@H](C)[C@H]1CC[C@H]2C3=CC=C4C[C@@H](O)CC[C@]4(C)[C@H]3CC[C@]12C`: the Potency result in test [1], in test [2] and in test [3] was “inactive” throughout.

In the case of `CCOc1c2c(c(OCC)c3ccccc13)C(=O)N(c1ccc(CC(=O)NS(=O)(=O)c3ccccc3)cc1)C2`, the Potency entry in test [1] and in test [3] was “inactive” in each case. Also, in test [2], the Potency is 12 µM (active).

For `COc1ccccc1[C@@H]1C2=C(CC(C)(C)CC2=O)Nc2n[nH]c(C(F)(F)F)c21`, the Potency entry in test [1], in test [2] and in test [3] was “inactive” throughout.

For the compound `CC[C@H]1OC(=O)[C@H](C)[C@@H](O[C@H]2C[C@@](C)(OC)[C@@H](O)[C@H](C)O2)[C@H](C)[C@@H](O[C@@H]2O[C@H](C)C[C@H](N(C)C)[C@H]2O)[C@@](C)(O)C[C@@H](C)[C@@H]2N[C@@H](COCCOC)OC([C@H]2C)[C@]1(C)O`, the Potency result in test [1], in test [2] and in test [3] was “inactive” throughout.
